Shown are actives, neighbours in structure and some others; about 21% of the full set was active somewhere.
Shiga inhibitor = blocks Shiga toxin action in Vero cells; AID 2315; inhibition, % at 38.7 µM; Vero cells, Shiga toxin protein synthesis inhibition reporter; actives 9.2% (n = 290,000); in the data active = inhibition mostly above about 28%, no sharp cut-off; inactive = mostly below about 43%; note: 0% is about no effect
Pf growth 96h = P. falciparum growth inhibition at 96 hours | P. falciparum luciferase reporter growth, 96 h | Potency, µM (doses to about 28.7 µM), inactives show at the highest dose activity change, negative = inhibition, actives largely listed as inhibitors | actives 6.9% (n = 320,000) | AID 504834; active = well fitted inhibition curve with a large enough effect; inconclusive = small, poorly fitted or top-dose-only effect, or another doubt; inactive = no such curve, though single readings can be large or run the other way; note: potency is the fitted concentration of half-maximal effect; % is set by controls: 0 for no effect and ±100 for the full control effect
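P. falciparum expressing integrated firefly luciferase grown in erythrocytes (2% hematocrit, 0.05% parasitemia final) with compounds for 96 hours at 37 C, 5% CO2. Growth inhibition read as loss of luminescence after adding luciferase detection reagent.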
Pf growth 48h = P. falciparum growth inhibition at 48 hours (one generation); P. falciparum luciferase growth in erythrocytes, 48 h; Potency, µM (titrated, usually from 28.7 µM), without a hit: at the highest dose activity change, negative = inhibition, usual class: inhibitors; actives 5.9% (n = 310,000); AID 504832; active = well fitted inhibition curve with a large enough effect; inconclusive = small, poorly fitted or top-dose-only effect, or another doubt; inactive = no such curve, though single readings can be large or run the other way; note: potency is the fitted concentration of half-maximal effect; % is set by controls: 0 for no effect and ±100 for the full control effect
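Luciferase-expressing parasites in RBCs, 2% Hct / 0.1% parasitemia final; RPMI 1640 + 0.5% Albumax; 37 C, 5% CO2, one generation; luminescence read-out, lower signal = inhibition.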
SARS PLP yeast = inhibitors of SARS-CoV papain-like protease in yeast. S. cerevisiae expressing SARS-CoV PLpro, growth rescue. AID 485353. actives 0.19% (n = 330,000). Potency, µM (series often up to 32.9 µM), for inactives: at the top dose activity, positive = growth rescue, usual class: activators; note: potency is the fitted concentration of half-maximal effect; 0% is about no effect; nearly all actives have a fitted effect of over 55% in size
CHX counter = counter-screen hit for Shiga toxin inhibitors, cycloheximide; cell reporter, cycloheximide protein synthesis inhibition counterscreen; actives 12% (n = 300,000); max response, %; AID 2314; in the data active = max response mostly above about 13%, no sharp cut-off; inactive = mostly below about 14%; note: read at 38.3 µM for the half of the compounds with a filed dose; 0% is about no effect
NS1 function inh = influenza NS1 inhibition; Potency, µM (highest dose often 46.1 µM), without a hit: at the top dose activity, positive = more growth; actives 0.4% (n = 270,000); note: potency is the fitted concentration of half-maximal effect; actives are rising curves; nearly all actives have a fitted effect of over 50% in size
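Compounds were scored for reversing the slow growth caused by influenza A NS1 in S. cerevisiae, measured by optical density at 600 nm. Assay medium contained 2% galactose at pH 6.0; NS1-free yeast of the same strain were the positive control.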
Starred values were filed as active, the others as inactive; ? = inconclusive; nt = no result given; [ ] = dose if it differs, or a comment. Unless noted, calls come from the whole dose curve.

SMILES	Shiga inhibitor	Pf growth 96h	Pf growth 48h	SARS PLP yeast	CHX counter	NS1 function inh
Cc1cc(C(=O)Nc2ncn[nH]2)ccc1[N+](=O)[O-]	14	-28%	16%	-5%	-4	7%
COc1ccc(CCn2c(S)nc3ccccc3c2=O)cc1	41*	-10%	nt	3%	30*	2%
Cc1cccc(C(=O)N2c3ccccc3C(=O)OC2c2ccc3c(c2)OCO3)c1 (stereo unspecified)	27	34%	-9%	-2%	21*	-41%
CCOc1ccccc1NC(=O)CN1C(=O)CSC(C)C1=O (stereo unspecified)	38	-11%	-13%	-5%	7	nt
CC1CCc2c(C(=O)NCCN3CCOCC3)csc2C1 (stereo unspecified)	11	8.3µM*	60%	-11%	9	?
CSc1nc(N2CCOCC2)nc2ccc(C)cc12	nt	40%	5%	0%	nt	nt
CC(=O)Nc1ccccc1C(=O)C(=O)Nc1cccc(C(=O)N2CCC3(CC2)OCCO3)c1	-12	1.9µM*	8%	4%	-1	nt
O=C(CCC(=O)OCc1ccc(Br)cc1)Nc1ccccc1	7	57%	1%	-13%	0	-15%
CCCN1Cc2cccc(C(=O)Nc3ccc(CN4CCCC4)cc3)c2C1=O	-10	nt	9.3µM*	-8%	-3	-3%
CCOC(=O)c1sc(NC(=O)c2ccco2)c(C#N)c1C	-14	11%	33%	-1%	-4	-7%
Cc1ccc(NS(=O)(=O)N2CCOCC2)cc1	-6	?	22%	2%	8	11%
COC(=O)c1ccccc1S(=O)(=O)NNC(=O)c1ccccc1-n1cccc1	-8	?	-22%	0%	1	16%
N#Cc1c(/N=C/c2cccs2)sc2c1CCCCC2	86*	nt	354%	-14%	35*	-91%
N#C/C(=C\c1ccco1)c1nc2ccccc2s1	110*	0%	59%	4%	70*	-15%
CC1CCc2onc(C(=O)NCc3ccco3)c2C1 (stereo unspecified)	85*	?	67%	4%	38*	nt
COc1ccc(C(=O)Nc2sc3c(c2C#N)CCN(C(C)=O)C3)cc1	-7	-20%	?	-2%	3	nt
O=C(c1ccc([N+](=O)[O-])cc1)N(C1=NCCCCS1)c1ccccc1	3	nt	-10%	1%	-2	0%
CC(=O)c1ccc(Oc2cc(C)nc(N3CCOCC3)n2)cc1	20	8%	34%	6%	13*	-3%
CCc1cccc(C)c1NC(=S)NCC1CCN(c2ccc(OC)cc2)C1 (stereo unspecified)	9	-4%	3.3µM*	-2%	-6	nt
CC(=O)Nc1scc(-c2ccccc2)[n+]1-c1ccc(C)cc1	-5	50%	6%	-4%	9	nt
Cc1cccc(NS(=O)(=O)c2ccc(C3CCCCC3)cc2)n1	16	nt	9.3µM*	-16%	-1	-97%
CC1CN=C(N(C(=O)Nc2ccccc2)C(C)C)S1 (stereo unspecified)	-4	?	-18%	19%	8	1%
CCn1cnc2cc(NCc3nc4ccccc4n3Cc3ccccc3)ccc21	50*	152%	9%	-20%	33*	12%
CC1CN(Cc2nnc(-c3ccccc3)o2)CC(C)O1 (stereo unspecified)	-2	?	34%	-4%	-1	nt
CN(C(=O)COC(=O)COc1ccc(Cl)cc1)C1CCCCC1	-11	-15%	4%	1%	-4	-18%
SMILES	Shiga inhibitor	Pf growth 96h	Pf growth 48h	SARS PLP yeast	CHX counter	NS1 function inh
O=C(CSc1ccccn1)Nc1ccc2ccccc2c1	77*	?	199%	-4%	53*	-2%
Oc1ccc(C=Nc2ccccc2-c2nc3ccccc3[nH]2)cc1	92*	?	54%	-51%	70*	-20%
CCOC(=O)C1CCN(CC(O)COc2ccc(C(C)=O)cc2)CC1 (stereo unspecified)	0	9.3µM*	nt	4%	11	6%
CC(=O)N/C(=N\OCc1ccccc1Cl)c1nonc1NC(C)=O	-8	?	7%	-3%	1	-8%
Cc1ccc(OCCn2c(=O)oc3ccc(C)cc32)cc1	24	9%	0%	-1%	20*	-3%
C=C(C(=O)c1ccccc1)C(C(=C)C(=O)c1ccccc1)c1ccc(OC)cc1	11	?	2.1µM*	0%	2	-3%
Cc1ccc(/C=C/C(=O)NCCc2ccccc2)o1	77*	?	83%	-7%	40*	-16%
CCOC(=O)C1CCN(C(=O)Nc2ccc(NC(=O)C3CCN(C(=O)OCC)CC3)cc2)CC1	-15	-34%	-14%	2%	-1	5%
Cc1ccccc1CNC(=O)Cc1cccs1	50*	4%	187%	1%	44*	nt
Cc1cc(C(=O)CCC(=O)N(C)CC(=O)Nc2ccccc2Br)c(C)s1	nt	7%	-7%	1%	nt	nt
COc1cc([N+](=O)[O-])ccc1N/C=C/C(=O)c1cccs1	60*	275%	313%	-7%	27*	-10%
Cc1cc(C(=O)NNc2ccc(F)cc2F)no1	-19	18%	11%	-2%	-1	-66%
CC(=O)Nc1cccc(NC(=O)c2cccc(S(=O)(=O)N3CCN(Cc4ccccc4)CC3)c2)c1	nt	10µM*	10µM*	7%	nt	nt
CCCN(CCC)C(=O)NC1CC(=O)N(c2ccc(OC)cc2)C1 (stereo unspecified)	-3	0%	20%	-20%	2	-5%
NS(=O)(=O)c1ccc(NC(=O)COC(=O)CCCN2C(=O)c3cccc4cccc(c34)C2=O)cc1	nt	nt	nt	1%	nt	nt
CC1(C)NC(=O)N(CCCOc2ccc3c(c2)CCC3)C1=O	59*	nt	42%	-5%	34*	-21%
CCn1c(NCc2cccs2)nc2ccccc21	26	?	-10%	-2%	10	-7%
Cc1cc(Br)cnc1NC(=S)Nc1ccc(F)cc1F	-2	?	?	0%	10	-4%
COC(=O)c1oc2ccccc2c1N	18	60%	nt	-2%	11	-10%
CCOC(=O)c1cc(NC(=O)COC)ccc1O	-21	3%	49%	-1%	1	-2%
Cc1ccc(-c2cc(C(=O)Nc3cccnc3)[nH]n2)c(O)c1C	100*	-8%	?	0%	39*	-4%

Bioassay records from PubChem.
